{"source": "PubChem BioAssay (NCATS)", "note": "Inconclusive results are not listed. Calls of active or inactive are those of the source. Calls follow the shape of the dose curve; as a rule, active = well fitted cell-killing curve with a large enough effect; inconclusive = small, poorly fitted or top-dose-only effect; inactive = flat fitted curve, though single readings scatter. % is scaled to controls: 0 for no effect and ±100 for the full control effect.", "data": [{"test": "Cell Viability - LYMP2-010 (AID 981); also: nearly all actives have a fitted effect of over 55% in size", "conditions": "LYMP2-010 lymphoblastoid cell viability, qHTS; series mostly up to 92.2 µM; activity, negative = cytotoxicity: at the top concentration", "from_the_text": "NIH Chemical Genomics Center [NCGC]\nNIH Molecular Libraries Screening Centers Network [MLSCN]\nNational Institutes of Environmental Health Sciences [NIEHS]\nNational Toxicology Program [NTP]\nWe have developed a 1536-well cell-based assay for quantitative high throughput screening (qHTS) against a number of cell lines to determine in vitro cytotoxicity of small molecules. This particular assay uses a human lymphoblastoid cell line (LYMP2-010) purchased from Coriell Institute for Medical Research.\nNCGC Assay Protocol Summary:\nThe CellTiter-Glo luminescent cell viability assay (Promega) is a homogeneous method to measure the number of viable cells in culture. The end point readout of this assay is based on quantitation of intracellular ATP, an indicator of metabolic activity, using the luciferase reaction. Luciferase catalyzes the oxidation of beetle Luciferin to oxyluciferin and light in the presence of ATP. The luminescent signal is proportional to amount of ATP present.\nUsing the CellTiter-Glo luminescent cell viability assay, the amount of cellular ATP was measured in the lymphoblastoid cell line with complete culture medium following compound treatment for 24 hours. The assay was performed in opaque white Kalypsys 1536-well plates. In the screen, tetraoctylammonium bromide was used as positive control. Library compounds were measured for their ability to cause acute toxicity in the cell line, as reflected by a decrease in intracellular ATP levels, in a concentration-dependent manner. […] AC50 values were determined from concentration-response data modeled with the standard Hill equation.\nqHTS protocol for CellTiter Glo lymphoblastoid cellular assay\n[Step] [Parameter] [Value] [Description]\n1. Reagent; 5 uL; 2500 lymphoblastoid cells/well\n2. Time; 5 hr; 37 C incubation\n4. Controls; 23 nL; Tetraoctylammonium bromide 6.4pM to 92 uM\n5. Time; 24 hr; 37 C incubation\n6. Reagent; 5 uL; CellTiter Glo reagent\n7. Time; 30 min; Room Temperature\n8. Detection; Luminescence; Viewlux plate reader\nKeywords: cell viability, cytotoxicity, lymphoblastoid cell line, luminescence, NTPHTS, NTPHTS_NCGC, NIEHS, DSSTox, MLSMR, MLSCN, NIH Roadmap, qHTS, NCGC", "values": [{"compound": "COc1ccc2c(c1)c(CC(=O)O)c(C)n2C(=O)c1ccc(Cl)cc1", "activity, negative = cytotoxicity": "-7.09% (inactive)"}, {"compound": "CC(C)C(=O)Nc1ccc([N+](=O)[O-])c(C(F)(F)F)c1", "activity, negative = cytotoxicity": "-13.5% (inactive)"}, {"compound": "NCCS(=O)(=O)O", "activity, negative = cytotoxicity": "-3.23% (inactive)"}, {"compound": "Nc1c2c(nc3ccccc13)CCCC2", "activity, negative = cytotoxicity": "-20.4% (inactive)"}, {"compound": "Cn1c(=O)c2c(ncn2C)n(C)c1=O", "activity, negative = cytotoxicity": "-13.7% (inactive)"}, {"compound": "Cn1c(=O)c2[nH]cnc2n(C)c1=O", "activity, negative = cytotoxicity": "-9.81% (inactive)"}, {"compound": "CCC1(c2ccccc2)C(=O)NCNC1=O", "activity, negative = cytotoxicity": "0.437% (inactive)"}, {"compound": "Clc1ccc(C(c2ccccc2Cl)C(Cl)Cl)cc1", "note": "(stereo unspecified)", "activity, negative = cytotoxicity": "-18.7% (inactive)"}, {"compound": "Nc1ccn([C@H]2CC[C@@H](CO)O2)c(=O)n1", "activity, negative = cytotoxicity": "-3.2% (inactive)"}, {"compound": "N[C@@H](Cc1c[nH]c2ccc(O)cc12)C(=O)O", "activity, negative = cytotoxicity": "-29.1% (inactive)"}, {"compound": "NS(=O)(=O)c1cc2c(cc1Cl)NCNS2(=O)=O", "activity, negative = cytotoxicity": "-10.8% (inactive)"}, {"compound": "Cc1cn([C@H]2C[C@H](N=[N+]=[N-])[C@@H](CO)O2)c(=O)[nH]c1=O", "activity, negative = cytotoxicity": "-8.61% (inactive)"}, {"compound": "COc1ccc2[nH]cc(CCNC(C)=O)c2c1", "activity, negative = cytotoxicity": "7.84% (inactive)"}, {"compound": "CC(C)NCC(O)c1ccc(O)c(O)c1", "note": "(stereo unspecified)", "activity, negative = cytotoxicity": "-26.4% (inactive)"}, {"compound": "Cc1ccc(-c2cc(C(F)(F)F)nn2-c2ccc(S(N)(=O)=O)cc2)cc1", "activity, negative = cytotoxicity": "-2.99% (inactive)"}, {"compound": "Cc1cn([C@H]2C=C[C@@H](CO)O2)c(=O)[nH]c1=O", "outcome": "inactive"}]}]}
